Assay [1] relates to Plasmodium falciparum Sir2 (PF13_0152, Sir2A). Put plainly: Plasmodium falciparum Sir2A binding compounds – biochemical, small-molecule microarray, 635 nm fluorescence, primary screen (AID 1098).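 Also: score merges spot fluorescence intensity with its signal-to-noise ratio.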 To be noted: fluorescence 635 nm, higher = more signal.
Assay [2] in a line: probe aDKK1 binding to arrayed compounds – biochemical, biotinylated probe, 635/667 nm fluorescence, primary screen (AID 1099).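 Also: score merges 667nm spot fluorescence with signal to noise across triplicate slides.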 To be noted: small-molecule microarray, higher = more signal.
A short description of assay [3]: probe aCHRDL2 binding to arrayed compounds – biochemical, biotinylated probe, 635/667 nm fluorescence, primary screen (AID 1100). To be noted: small-molecule microarray, higher = more signal.
Assay [4] in a line: change in splice reporter luminescence, either direction, cell-based, HEK293, spliceosome inhibition project, primary screen (AID 1101).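 Also: HEK293 cells carrying a splicing-competent luciferase reporter gene; test concentration not given here.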 To be noted: HEK293 splicing luciferase reporter, 24 h, higher = more signal, called active from +8 up or from −8 down. (In general: A reporter such as luciferase makes a cellular process visible.)
Assay [5] deals with Fibroblast growth factor 10 (Homo sapiens) (UniProt O15520). Description: compounds binding fibroblast growth factor 10 – biochemical, small-molecule microarray, 635 nm fluorescence, primary screen (AID 1102). The conditions noted are these: FGF10 binding, fluorescence 635 nm, higher = more signal.
Fibroblast growth factor 10 (Homo sapiens), sequence (O15520 whole entry, looked up): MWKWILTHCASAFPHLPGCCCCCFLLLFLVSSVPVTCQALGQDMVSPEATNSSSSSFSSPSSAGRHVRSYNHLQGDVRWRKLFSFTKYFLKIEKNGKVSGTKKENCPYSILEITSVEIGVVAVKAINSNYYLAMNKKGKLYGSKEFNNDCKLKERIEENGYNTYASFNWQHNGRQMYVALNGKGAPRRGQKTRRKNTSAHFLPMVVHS
Assay [6] has as its system glycogen synthase kinase-3 (GSK3A per assay name; protocol says GSK3B). Description: compounds binding glycogen synthase kinase-3 – biochemical, small-molecule microarray, 635 nm fluorescence, GSK3A, primary screen (AID 1103). Also: the record names both GSK3A and GSK3B. The conditions noted are these: fluorescence 635 nm, higher = more signal.
The target in assay [7] is Epidermal growth factor receptor (Homo sapiens) (UniProt P00533). Put plainly: compounds binding epidermal growth factor receptor – biochemical, small-molecule microarray, 635 nm fluorescence, primary screen (AID 1104).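 Also: score merges 667 nm emission intensity with spot signal to noise over triplicate slides.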 The conditions noted are these: EGFR binding, higher = more signal.
Epidermal growth factor receptor (Homo sapiens), sequence (P00533 whole entry, looked up): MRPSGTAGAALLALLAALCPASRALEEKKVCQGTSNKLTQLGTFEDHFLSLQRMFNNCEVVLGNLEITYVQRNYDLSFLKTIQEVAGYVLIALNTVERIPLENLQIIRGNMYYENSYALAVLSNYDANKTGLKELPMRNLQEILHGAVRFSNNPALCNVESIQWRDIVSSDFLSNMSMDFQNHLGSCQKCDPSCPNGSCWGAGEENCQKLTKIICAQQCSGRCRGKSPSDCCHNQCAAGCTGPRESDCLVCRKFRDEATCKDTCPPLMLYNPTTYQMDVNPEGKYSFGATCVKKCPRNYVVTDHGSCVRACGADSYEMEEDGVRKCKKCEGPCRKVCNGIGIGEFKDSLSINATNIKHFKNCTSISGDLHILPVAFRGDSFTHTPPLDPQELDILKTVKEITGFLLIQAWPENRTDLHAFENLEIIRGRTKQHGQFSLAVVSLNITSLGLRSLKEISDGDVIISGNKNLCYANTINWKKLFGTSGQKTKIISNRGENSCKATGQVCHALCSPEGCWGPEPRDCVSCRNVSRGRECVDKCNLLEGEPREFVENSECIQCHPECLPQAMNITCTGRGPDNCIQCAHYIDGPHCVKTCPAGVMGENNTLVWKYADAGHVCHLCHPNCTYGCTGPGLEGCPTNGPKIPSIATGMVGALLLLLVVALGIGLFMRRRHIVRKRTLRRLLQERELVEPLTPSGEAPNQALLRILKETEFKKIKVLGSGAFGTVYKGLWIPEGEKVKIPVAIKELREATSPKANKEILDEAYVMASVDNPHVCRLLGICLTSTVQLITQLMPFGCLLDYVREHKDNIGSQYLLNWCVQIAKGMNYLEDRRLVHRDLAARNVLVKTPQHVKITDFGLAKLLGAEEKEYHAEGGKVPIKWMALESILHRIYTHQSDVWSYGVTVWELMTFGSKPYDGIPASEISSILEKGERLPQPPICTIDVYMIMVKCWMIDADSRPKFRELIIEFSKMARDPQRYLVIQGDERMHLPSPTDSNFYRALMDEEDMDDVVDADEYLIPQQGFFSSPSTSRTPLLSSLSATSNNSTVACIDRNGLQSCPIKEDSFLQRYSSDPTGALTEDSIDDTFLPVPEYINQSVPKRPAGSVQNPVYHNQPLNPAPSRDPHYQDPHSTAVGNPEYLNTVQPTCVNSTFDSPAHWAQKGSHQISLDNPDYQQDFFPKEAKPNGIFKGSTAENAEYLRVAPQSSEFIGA
Assay [8] concerns the target Follistatin-related protein 3 (Homo sapiens) (UniProt O95633). Description: compounds binding follistatin-related protein 3 – biochemical, small-molecule microarray, 635 nm fluorescence, primary screen (AID 1105).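 Also: score merges emission near 667 nm and signal to noise per printed spot across three slides.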 The conditions noted are these: FSTL3 binding, higher = more signal.
The target of assay [9] is Dickkopf-related protein 1 (Homo sapiens) (UniProt O94907). Put plainly: small molecules binding DKK1 protein – biochemical, small-molecule microarray, 635 nm fluorescence scan, primary screen (AID 1106).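 Also: score merges emission near 667 nm with signal to noise over three replicate slides.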 To be noted: higher = more signal.
Dickkopf-related protein 1 (Homo sapiens), sequence (O94907 whole entry, looked up): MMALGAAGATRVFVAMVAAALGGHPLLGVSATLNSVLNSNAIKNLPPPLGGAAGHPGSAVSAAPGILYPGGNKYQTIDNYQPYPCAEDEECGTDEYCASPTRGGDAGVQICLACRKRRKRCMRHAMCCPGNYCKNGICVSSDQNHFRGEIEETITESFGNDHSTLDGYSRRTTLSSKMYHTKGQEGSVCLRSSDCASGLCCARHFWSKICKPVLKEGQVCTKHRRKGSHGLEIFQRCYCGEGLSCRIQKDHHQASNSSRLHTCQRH
Assay [10] deals with Inhibin beta A chain (activin A). Description: small molecules binding activin A – biochemical, small-molecule microarray, 635 nm fluorescence scan, primary screen (AID 1107).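 Also: mouse activin A protein probed at 4.33 µg/mL on printed slides; score merges bound-protein fluorescence near 667 nm with spot signal-to-noise.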 The conditions noted are these: INHBA, higher = more signal.
For assay [11], the system named is Human papillomavirus type 1a protein E7 (residues 44-93). Put plainly: small molecules binding HPV E7 44-93 – biochemical, small-molecule microarray, residues 44-93, 635 nm fluorescence, primary screen (AID 1108).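 Also: E7 fragment applied at 1 µg/mL in TBST for 1 h at 4 C; score combines spot fluorescence with its signal to noise ratio.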 To be noted: fluorescence 635 nm, higher = more signal.
A short description of assay [12]: hepatitis C replication reporter changes, two-sided – Huh7 cells, luciferase reporter, HCV replication inhibitor project, primary screen (AID 1109).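 Also: huh7 hepatoma cells harbouring a luciferase neomycin HCV replicon reporter; luciferase luminescence as measure of HCV replicon replication; test concentration not given here.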 The conditions noted are these: Huh7 HCV replicon luciferase reporter, 48 h; higher = more signal.
Assay [13] has as its target Left-right determination factor 2 (Homo sapiens) (UniProt O00292). Put plainly: small molecules binding LEFTY2 protein – biochemical, small-molecule microarray, 635 nm fluorescence scan, primary screen (AID 1110). To be noted: higher = more signal.
Assay [14] concerns the target Calmodulin-1 (Homo sapiens) (UniProt P0DP23). Put plainly: small molecules binding calmodulin-1 with EGTA – biochemical, small-molecule microarray, Cy5-labelled CALM1, profiling panel (AID 1111).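 Also: labelled calmodulin applied in Tris saline Tween buffer holding calcium plus EGTA and DTT.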 The conditions noted are these: Cy5-CALM1 binding fluorescence, higher = more signal.
Assay [15] has the same target. Description: small molecules binding Ca-loaded calmodulin-1 – biochemical, small-molecule microarray, Cy5-labelled CALM1, plus calcium, artefact control for SMM control-protein annotation, profiling panel (AID 1112).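 Also: score merges spot fluorescence with signal to noise from triplicate slides.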 The conditions noted are these: Cy5-CALM1 binding fluorescence, higher = more signal.
Assay [16] in a line: probe aWnt5a binding to arrayed compounds – biochemical, biotinylated probe, 635/667 nm fluorescence, primary screen (AID 1113).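 Also: score merges 667 nm fluorescence intensity with signal-to-noise per printed feature.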 The conditions noted are these: small-molecule microarray, higher = more signal.
A short description of assay [17]: probe aShh binding to arrayed compounds – biochemical, biotinylated probe, 635/667 nm fluorescence, primary screen (AID 1114).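 Also: probe is biotin-labelled aShh protein from a stem cell growth factor screen; measures binding of labelled protein to compounds printed on the slide; score merges feature fluorescence at 667 nm with signal-to-noise.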 To be noted: small-molecule microarray, higher = more signal.
Assay [18] in a line: probe aNog binding to arrayed compounds – biochemical, biotinylated probe, 635/667 nm fluorescence, primary screen (AID 1115).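 Also: probe is biotinylated aNog protein used at 0.15 µg/mL for 1 h at 4 C; z-score combines 667 nm fluorescence of each spot with its signal to noise.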 The conditions noted are these: small-molecule microarray, higher = more signal.
The target in assay [19] is Torsin-1A-interacting protein 1 (Homo sapiens) (UniProt Q5JTV8). Put plainly: compound microarray binding of lysate hLAP1 – cell lysate, small-molecule microarray, COS7 lysate, 635/667 nm fluorescence, primary screen (AID 1116). To be noted: 635 nm fluorescence, higher = more signal.
Torsin-1A-interacting protein 1 (Homo sapiens), sequence (Q5JTV8 whole entry, looked up): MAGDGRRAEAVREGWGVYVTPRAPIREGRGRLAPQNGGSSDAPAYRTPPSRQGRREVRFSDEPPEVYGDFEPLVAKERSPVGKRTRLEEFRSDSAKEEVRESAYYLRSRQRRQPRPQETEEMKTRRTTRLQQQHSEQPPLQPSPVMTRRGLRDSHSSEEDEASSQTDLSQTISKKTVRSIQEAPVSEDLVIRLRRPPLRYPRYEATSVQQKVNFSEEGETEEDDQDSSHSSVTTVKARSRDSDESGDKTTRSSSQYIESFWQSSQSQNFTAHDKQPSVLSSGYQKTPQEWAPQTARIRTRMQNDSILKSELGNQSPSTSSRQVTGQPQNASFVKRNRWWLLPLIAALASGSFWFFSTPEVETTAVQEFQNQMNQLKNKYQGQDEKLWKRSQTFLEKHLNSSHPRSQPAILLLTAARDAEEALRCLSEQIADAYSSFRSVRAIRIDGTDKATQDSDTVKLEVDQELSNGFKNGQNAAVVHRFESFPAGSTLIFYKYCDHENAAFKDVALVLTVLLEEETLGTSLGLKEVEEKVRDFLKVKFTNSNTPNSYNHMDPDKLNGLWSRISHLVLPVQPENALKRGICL
The target of assay [20] is Alpha-bungarotoxin (Bungarus multicinctus) (UniProt P60615). Put plainly: compounds binding labelled alpha-BTX control protein – biochemical, small-molecule microarray, Alexa647 label, 635/667 nm fluorescence, artefact control for SMM control protein annotation, profiling panel (AID 1117). To be noted: alpha-BTX-A647 binding fluorescence, higher = more signal.
Alpha-bungarotoxin (Bungarus multicinctus), sequence (P60615 whole entry, looked up): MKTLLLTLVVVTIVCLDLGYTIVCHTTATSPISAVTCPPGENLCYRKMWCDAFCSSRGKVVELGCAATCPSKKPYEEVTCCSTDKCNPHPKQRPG

The source made the active and inactive calls.

Follistatin-related protein 3 (Homo sapiens), sequence (O95633 whole entry, looked up): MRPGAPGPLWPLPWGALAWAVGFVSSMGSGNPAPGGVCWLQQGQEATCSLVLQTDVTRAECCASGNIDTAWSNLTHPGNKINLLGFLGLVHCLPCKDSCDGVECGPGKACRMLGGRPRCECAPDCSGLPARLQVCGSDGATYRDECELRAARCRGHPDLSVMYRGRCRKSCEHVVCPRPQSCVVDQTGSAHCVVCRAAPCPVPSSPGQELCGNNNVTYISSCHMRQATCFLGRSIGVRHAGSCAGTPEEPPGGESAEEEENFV
Left-right determination factor 2 (Homo sapiens), sequence (O00292 whole entry, looked up): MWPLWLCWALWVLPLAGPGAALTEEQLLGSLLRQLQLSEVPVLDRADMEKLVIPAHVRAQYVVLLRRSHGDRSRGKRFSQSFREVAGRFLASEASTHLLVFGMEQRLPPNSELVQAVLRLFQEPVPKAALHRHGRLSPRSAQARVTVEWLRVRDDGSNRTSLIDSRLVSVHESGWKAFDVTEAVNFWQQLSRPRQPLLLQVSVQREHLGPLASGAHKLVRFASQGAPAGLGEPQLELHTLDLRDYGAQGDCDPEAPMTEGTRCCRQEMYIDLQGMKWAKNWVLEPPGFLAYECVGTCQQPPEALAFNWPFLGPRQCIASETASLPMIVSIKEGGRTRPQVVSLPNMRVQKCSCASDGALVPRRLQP

For `[N-]=[N+]=NCc1ccccc1[C@@H]1OC(c2ccc(OCCCO)cc2)=N[C@]1(Cc1ccccc1)C(=O)N1CCCCC1`, the composite z-score in assay [1] was 1.36; in [2] it was 0.792; in [3] it was 0.63; in assay [5], 1.32; in assay [6] it was 1.18; in assay [7] it was -0.167. The composite z-score in [8] came to 0.584; in [9], 0.118; in [10], 0.407; in assay [11], 1.39; in assay [13], 0.232; in assay [14], 1.4. Further, the composite z-score in [15] is 0.955; in assay [16], 0.0136; in [17], 0.369; in [18] it was 0.733; in [19], 1.27; in [20] it was 1.14. Also, the values for the z-score in [4] and in [12] were -0.276 (inactive) and -2.79, respectively.

In the case of `CC(=O)Nc1cc(Br)ccc1C(=O)O`, the composite z-score was 0.976 in [1]; 1.34 in [2]; 0.0861 in [3]; 0.225 in assay [5]; 0.157 in assay [6]; -0.433 in assay [7]. Further, the composite z-score was 0.0984 in [8]; -0.44 in [9]; -0.27 in assay [10]; 0.688 in [11]; -0.229 in [13]; 0.908 in assay [14]. Moreover, the composite z-score in assay [15] is 0.762; in assay [16] it was -0.096; in assay [17] it was 0.0556; in assay [18], -0.122; in [19], -0.134; in assay [20], 0.424. The z-score was -0.841 (inactive) in [4] and -0.0912 in [12].

Consider `CCCCCCc1nc(CCCc2cc3c(c(CCCCCC)n2)[Si](C(C)C)(C(C)C)OC3)cc2c1[Si](C(C)C)(C(C)C)OC2`, for which the composite z-score is -0.432 in [1]; -0.33 in assay [2]; -0.138 in assay [3]; -0.408 in assay [5]; -0.242 in assay [6]; -0.0687 in [7]. The composite z-score is -0.176 in assay [8]; 0.279 in assay [9]; 1.49 in [10]; -0.893 in assay [11]; -0.116 in [13]; -0.63 in assay [14]. Also, the composite z-score in [15] was -0.0511; in [16], -0.1; in assay [17] it was 0.214; in [18] it was -0.303; in [19], -0.386; in assay [20], -0.325. Besides, the z-score is 0.775 (inactive) in [4] and -3.46 in [12].

Consider `CN1C(=O)C2C=CC(C(O)c3ccccn3)N(Nc3ccccc3)C2C1=O` (stereo not given), for which the composite z-score in assay [1] came to 0.427; in [2], 0.257; in assay [3], 0.276; in [5] it was 0.3; in [6], 0.422; in assay [7] it was 0.389. For the same compound, the composite z-score in assay [8] was 0.157; in assay [9], -0.0961; in [10] it was 1.05; in [11], 0.409; in assay [13], 0.129; in assay [14], -0.163. Moreover, the composite z-score in assay [15] was -0.408; in [16] it was -0.0647; in assay [17], 0.318; in assay [18] it was 0.266; in [19], 0.353; in assay [20] it was 0.476. For the same compound, the z-score in [4] was 0.782 (inactive); in assay [12] it was 0.0435.

In the case of `CCOC(=O)C1=CCC(c2ccc(C#N)cc2)N(S(=O)(=O)c2ccc(C)cc2)C1` (stereo not given), the composite z-score in assay [1] came to 1.13; in [2] it was 1.22; in assay [3], 1.05; in [5], 0.637; in assay [6], 1.29; in assay [7], 0.555. Besides, the composite z-score in [8] was 1.21; in [9], -0.0007; in [10], 0.2; in [11], -0.437; in [13], 0.47; in [14] it was 2.02. In addition, the composite z-score was 0.536 in [15]; -0.117 in assay [16]; 0.109 in [17]; -0.557 in assay [18]; 0.479 in assay [19]; 2.25 in assay [20]. Also, the z-score in [4] is -0.415 (inactive); in assay [12], -2.66.

Take `CN(C)CCCCNC(=O)[C@H]1C[C@H]2C(=O)N[C@@H](Cc3ccccc3)C(=O)N2[C@H]1c1ccc(O)cc1`: the composite z-score in assay [1] was 0.725; in assay [2], -0.0299; in [3] it was -0.0646; in [5], 1.4; in [6], 1.2; in [7] it was 0.425. Besides, the composite z-score in assay [8] was 1.39; in [9], 1.5; in [10] it was -0.44; in assay [11], 1.38; in [13], 1.17; in assay [14] it was 0.561. Also, the composite z-score in assay [15] was 0.746; in assay [16] it was -0.0866; in assay [17], -0.0243; in assay [18], 0.355; in assay [19] it was 0.945; in assay [20], 1.55. Moreover, the results for the z-score in [4] and in assay [12] were -1.03 (inactive) and 0.506, respectively.

Regarding `COC(=O)c1ccc(C23CC2(C(NP(=O)(c2ccccc2)c2ccccc2)c2ccccc2)C3)cc1` (stereo not given), the composite z-score in assay [1] was 0.36; in assay [2], 1.83; in assay [3], 1.39; in assay [5] it was 0.831; in assay [6], -0.0094; in [7] it was 0.134. Further, the composite z-score in assay [8] is 0.835; in assay [9], -0.63; in [10], 0.893; in [11], 1.31; in [13] it was -0.0656; in assay [14] it was 2.35. In addition, the composite z-score in assay [15] is 0.696; in assay [16], 0.195; in [17] it was 0.484; in assay [18], -0.708; in [19] it was 2.58; in assay [20], 1.38. For the same compound, the z-score is -3.03 (inactive) in [4] and -1.17 in [12].

For the compound `CC(C)C[C@@H]1NC(=O)[C@@H]2C[C@H](C(=O)NCCCCCC[N+](C)(C)C)[C@H](c3ccc(O)cc3)N2C1=O`, the composite z-score is 1.38 in assay [1]; 0.026 in assay [2]; 0.0989 in assay [3]; 0.623 in [5]; 1.21 in assay [6]; 0.29 in assay [7]. The composite z-score in [8] was 0.706; in [9] it was 0.977; in [10], 0.987; in [11], 1.15; in [13], 0.424; in assay [14], 0.669. Also, the composite z-score is -1.15 in assay [15]; -0.208 in assay [16]; 0.246 in [17]; -0.158 in assay [18]; 0.912 in [19]; 2 in assay [20]. Also, the z-score in assay [4] was 0.00513 (inactive); in [12], 0.0338.

Values taken from PubChem BioAssay.
